Results filed as inconclusive are left out. Entries that show only a call come without a potency. Calls of active or inactive are those of the source. Calls come from the whole dose curve; as a rule, active = well fitted cell-killing curve with a large enough effect; inconclusive = small, poorly fitted or top-dose-only effect, or effect the other way; inactive = flat fitted curve, though single readings scatter.

The first assay deals with C33A. As to the kind of experiment: Primary qHTS to identify gynecologic anti-cancer compounds using libraries of approved drugs and bioactive compounds (AID 1345084). Note: nearly all actives have a fitted effect of over 55% in size. As to conditions: Gynecologic cancer cell panel viability, ATPlite luminescence, 48 h; series mostly up to 57.5 µM. A digest of the protocol: (§1)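 Five-concentration response, 48 h; readout is ATP-driven luciferase luminescence.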
(Quantitative high-throughput screening tests each substance at several concentrations.)
As to `CC(C)=C[C@@H]1[C@@H](C(=O)OCc2coc(Cc3ccccc3)c2)C1(C)C`, the Potency entry is “inactive”.
The same measure, in the same setting: with `CCN(CC)C(C)C(=O)c1ccccc1` (stereo not given) the entry was “inactive”; with `Nc1ccc(Cl)cc1C(=O)c1ccccc1F`, “inactive”.
For `COc1ccc(C(=O)N2CCCC2=O)cc1`, the Potency result is “inactive”.
Same read-out and setting: as for `CC(C)C(Br)C(=O)NC(N)=O` (stereo not given), the entry is “inactive”.
Consider `C#C[C@]1(O)CC[C@H]2[C@@H]3CCC4=CC(=O)CCC4=C3C=C[C@@]21CC`, for which the Potency entry was “inactive”.
Turning to `CC(CC(C(N)=O)(c1ccccc1)c1ccccc1)N(C)C` (stereo not given), the Potency entry is “inactive”.
As for `C#C[C@]1(O)C=C[C@H]2[C@@H]3CCC4=CC(=O)CC[C@@H]4[C@H]3CC[C@@]21CC`, the Potency result is “inactive”.
As for `C[C@@H]1CC[C@H]2[C@@H](C)C(=O)O[C@@H]3O[C@@]4(C)CC[C@@H]1[C@]32OO4`, the Potency result was “inactive”.
In the case of `CNC(C)Cc1ccccc1OC` (stereo not given), the Potency entry is “inactive”.
Consider `CC(Cc1ccccc1)NCc1ccccc1Cl` (stereo not given), for which the Potency entry was “inactive”.
Consider `Nc1ccccc1C(=O)OCC(O)CO` (stereo not given), for which the Potency result was “inactive”.
On to `CC(C)NCC(O)c1ccc(N)c(C#N)c1` (stereo not given), for which the Potency result is “inactive”.
Regarding `Sc1ccccc1Cl`, the Potency entry was “inactive”.
Regarding `CCN(CC)CCOC(=O)C(C)(c1ccccc1)c1ccccc1`, the Potency entry is “inactive”.
Turning to `COc1ccc2[nH]cc(CCN(C(C)C)C(C)C)c2c1`, the Potency entry is “inactive”.
On the same count and under the same terms, with `COc1cc(CC#N)cc(OC)c1OC` the entry was “inactive”; with `O=C(CBr)Nc1ccc(Cl)cc1C(=O)c1ccccc1F`, “inactive”.
As for `COP(=S)(OC)Oc1ccc(S(N)(=O)=O)cc1`, the Potency entry was “inactive”.
On the same count and under the same terms, as for `C[N+](C)(C)CCOC(=O)C(O)(c1ccccc1)c1ccccc1`, the entry is “inactive”.
With `ClCCCN1CCN(c2cccc(Cl)c2)CC1`, the Potency entry is “inactive”.
Regarding `CCc1ccc(C2CCNCC2)cc1`, the Potency entry is “inactive”.
On to `CCC1(c2ccccc2)CCC(=O)NC1=O` (stereo not given), for which the Potency result is “inactive”.
On the same count and under the same terms, as for `CN(C)C(=O)Oc1cc(OC(=O)N(C)C)cc(C(O)CNC(C)(C)C)c1` (stereo not given), the entry is “inactive”.
For the compound `Oc1ccc([C@H]2CNCc3c2ccc(O)c3O)cc1O`, the Potency result is “inactive”.
As for `CCOC(=O)C(c1c(O)c2ccccc2oc1=O)c1c(O)c2ccccc2oc1=O`, the Potency result was “inactive”.
For the compound `ClCc1cccc(Cl)c1`, the Potency entry was “inactive”.
As for `OC(c1ccccc1)(c1ccccc1)C1CCNCC1`, the Potency result is “inactive”.
Regarding `CCOC(=O)C1(c2ccccc2)CCN(CCc2ccc(N)cc2)CC1`, the Potency entry is “inactive”.
Take `CCOC(=O)NC(O)C(Cl)(Cl)Cl` (stereo not given): the Potency result was “inactive”.
Consider `C[C@H]1CNCCc2ccc(Cl)cc21`, for which the Potency entry was “inactive”.
For `COP(=O)(OC)OC=C(Cl)Cl`, the Potency entry is “inactive”.
For the compound `CC(C)(C)OC(=O)c1ncn2c1[C@@H]1CCCN1C(=O)c1c(Br)cccc1-2`, the Potency entry is “inactive”.
`NC(=O)OCCCc1ccccc1`: the Potency result is “inactive”.
For the compound `C[C@]12CC[C@H](O)CC1=CC[C@@H]1[C@@H]2CC[C@]2(C)C(=O)CC[C@@H]12`, the Potency entry was “inactive”.
As to `OC(O)C(Cl)(Cl)Cl`, the Potency entry is “inactive”.
Consider `CCCCC1C(=O)NC(=O)N(C2CCCCC2)C1=O` (stereo not given), for which the Potency entry is “inactive”.
Turning to `CN1C[C@@H](NS(=O)(=O)N(C)C)C[C@@H]2c3cccc4c3c(cn4C)C[C@H]21`, the Potency entry is “inactive”.
As to `CC(Cc1ccccc1)NCCCCl` (stereo not given), the Potency entry was “inactive”.
With `C[C@]12CC[C@H]3[C@@H](CCC4=CC(=O)CC[C@@H]43)[C@@H]1CC[C@@H]2O`, the Potency entry is “inactive”.

The subject of another assay is CAOV3. Described as above. As to conditions: Gynecologic cancer cell panel viability, ATPlite luminescence, 48 h; series mostly up to 57.5 µM. Summed up: as §1
In the case of `CC(C)=C[C@@H]1[C@@H](C(=O)OCc2coc(Cc3ccccc3)c2)C1(C)C`, the Potency result was “inactive”.
For `CCN(CC)C(C)C(=O)c1ccccc1` (stereo not given), the Potency entry is “inactive”.
With `Nc1ccc(Cl)cc1C(=O)c1ccccc1F`, the Potency entry was “inactive”.
Still for that read-out and setting: as for `COc1ccc(C(=O)N2CCCC2=O)cc1`, the entry is “inactive”; as for `CC(C)C(Br)C(=O)NC(N)=O` (stereo not given), “inactive”.
On to `C#C[C@]1(O)CC[C@H]2[C@@H]3CCC4=CC(=O)CCC4=C3C=C[C@@]21CC`, for which the Potency result is “inactive”.
Consider `CC(CC(C(N)=O)(c1ccccc1)c1ccccc1)N(C)C` (stereo not given), for which the Potency result is “inactive”.
Take `C#C[C@]1(O)C=C[C@H]2[C@@H]3CCC4=CC(=O)CC[C@@H]4[C@H]3CC[C@@]21CC`: the Potency result was “inactive”.
As to `C[C@@H]1CC[C@H]2[C@@H](C)C(=O)O[C@@H]3O[C@@]4(C)CC[C@@H]1[C@]32OO4`, the Potency entry is “inactive”.
Turning to `CNC(C)Cc1ccccc1OC` (stereo not given), the Potency result is “inactive”.
On the same count and under the same terms, with `CC(Cc1ccccc1)NCc1ccccc1Cl` (stereo not given) the entry was “inactive”; with `Nc1ccccc1C(=O)OCC(O)CO` (stereo not given), “inactive”; with `CC(C)NCC(O)c1ccc(N)c(C#N)c1` (stereo not given), “inactive”.
Consider `Sc1ccccc1Cl`, for which the Potency result is “inactive”.
On the same count and under the same terms, as for `CCN(CC)CCOC(=O)C(C)(c1ccccc1)c1ccccc1`, the entry is “inactive”; as for `COc1ccc2[nH]cc(CCN(C(C)C)C(C)C)c2c1`, “inactive”.
On the same count and under the same terms, as for `COc1cc(CC#N)cc(OC)c1OC`, the entry is “inactive”.
`O=C(CBr)Nc1ccc(Cl)cc1C(=O)c1ccccc1F`: the Potency result is “inactive”.
Consider `COP(=S)(OC)Oc1ccc(S(N)(=O)=O)cc1`, for which the Potency entry was “inactive”.
Take `C[N+](C)(C)CCOC(=O)C(O)(c1ccccc1)c1ccccc1`: the Potency result is “inactive”.
On to `ClCCCN1CCN(c2cccc(Cl)c2)CC1`, for which the Potency result is “inactive”.
Same read-out and setting: with `CCc1ccc(C2CCNCC2)cc1` the entry was “inactive”; with `CCC1(c2ccccc2)CCC(=O)NC1=O` (stereo not given), “inactive”; with `CN(C)C(=O)Oc1cc(OC(=O)N(C)C)cc(C(O)CNC(C)(C)C)c1` (stereo not given), “inactive”.
Turning to `Oc1ccc([C@H]2CNCc3c2ccc(O)c3O)cc1O`, the Potency result was “inactive”.
On to `CCOC(=O)C(c1c(O)c2ccccc2oc1=O)c1c(O)c2ccccc2oc1=O`, for which the Potency result is “inactive”.
Still for that read-out and setting: with `ClCc1cccc(Cl)c1` the entry was “inactive”.
For `OC(c1ccccc1)(c1ccccc1)C1CCNCC1`, the Potency result was “inactive”.
Take `CCOC(=O)C1(c2ccccc2)CCN(CCc2ccc(N)cc2)CC1`: the Potency entry is “inactive”.
As to `CCOC(=O)NC(O)C(Cl)(Cl)Cl` (stereo not given), the Potency entry was “inactive”.
Consider `C[C@H]1CNCCc2ccc(Cl)cc21`, for which the Potency result is “inactive”.
Consider `COP(=O)(OC)OC=C(Cl)Cl`, for which the Potency result is “inactive”.
As for `CC(C)(C)OC(=O)c1ncn2c1[C@@H]1CCCN1C(=O)c1c(Br)cccc1-2`, the Potency result was “inactive”.
On the same count and under the same terms, as for `NC(=O)OCCCc1ccccc1`, the entry is “inactive”; as for `C[C@]12CC[C@H](O)CC1=CC[C@@H]1[C@@H]2CC[C@]2(C)C(=O)CC[C@@H]12`, “inactive”; as for `OC(O)C(Cl)(Cl)Cl`, “inactive”.
For `CCCCC1C(=O)NC(=O)N(C2CCCCC2)C1=O` (stereo not given), the Potency entry was “inactive”.
Same read-out and setting: with `CN1C[C@@H](NS(=O)(=O)N(C)C)C[C@@H]2c3cccc4c3c(cn4C)C[C@H]21` the entry was “inactive”; with `CC(Cc1ccccc1)NCCCCl` (stereo not given), “inactive”; with `C[C@]12CC[C@H]3[C@@H](CCC4=CC(=O)CC[C@@H]43)[C@@H]1CC[C@@H]2O`, “inactive”.

Source of the values: PubChem BioAssay (NCATS).
